Active and inactive are the calls of the source. How the source made its calls: active means hit-call score of the fitted dose curve at least 0.9, where 1 is the maximum; inactive means score below 0.9.
How the values were obtained:
[1] = read-out: TIMP metallopeptidase inhibitor 2 (TIMP2), TIMP2 (gene 7077); assay: BSK_KF3CT_TIMP2: BioMAP Diversity Plus: KF3CT Assay for TIMP metallopeptidase inhibitor 2 (TIMP2) Biomarker Activity (AID 2283071); settings: primary human keratinocytes with fibroblasts; actives raise or lower the signal
In short: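 Co-culture of human primary keratinocytes and foreskin fibroblasts, measured 24 h after chemical dosing. TIMP-2 quantified by ELISA and fitted in both directions relative to DMSO. Cytotoxicity checked in parallel cultures by SRB total-protein staining.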

[2] = read-out: Transforming growth factor beta 1 (TGFb1), TGFB1 (gene 7040); assay: BSK_KF3CT_TGFb1: BioMAP Diversity Plus: KF3CT Assay for Transforming growth factor beta 1 (TGFb1) Biomarker Activity (AID 2283072); settings: primary human keratinocytes with fibroblasts; actives raise or lower the signal
In short: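 Human keratinocyte/foreskin fibroblast co-culture; TGF-b1 measured by ELISA 24 h after dosing, fitted bidirectionally versus DMSO. Cytotoxicity checked in parallel cultures by total protein (SRB staining, 560 nm).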

[3] = read-out: C-C motif chemokine 2 (Homo sapiens) (UniProt P13500); assay: BSK_KF3CT_MCP1: BioMAP Diversity Plus: KF3CT Assay for Monocyte Chemoattractant Protein 1 (MCP1/CCL2) Biomarker Activity (AID 2283073); settings: primary human keratinocytes with fibroblasts; actives raise or lower the signal
In short: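 Keratinocytes and foreskin fibroblasts were co-cultured, dosed with chemical, and sampled 24 h later. MCP-1 was quantified by ELISA, and the endpoint was analyzed with bidirectional fitting using DMSO as negative control.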

[4] = read-out: Matrix Metallopeptidase 9 (MMP9), MMP9 (gene 4318); assay: BSK_KF3CT_MMP9: BioMAP Diversity Plus: KF3CT Assay for Matrix Metallopeptidase 9 (MMP9) Biomarker Activity (AID 2283074); settings: primary human keratinocytes with fibroblasts; actives raise or lower the signal;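 on AC50: MMP9 protein level quantified by ELISA in the co-culture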
In short: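 Human keratinocyte/foreskin fibroblast co-culture; compound added; 24 h; MMP-9 by ELISA; bidirectional fit vs DMSO baseline.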

CD40, CD40 (gene 958) [5] = assay: BSK_LPS_CD40: BioMAP Diversity Plus: LPS Assay for CD40 Biomarker Activity (AID 2283076); settings: primary human HUVEC with PBMC; actives raise or lower the signal
In short: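 CD40 signal, measured by ELISA, is fitted in both directions relative to DMSO vehicle. The system is an LPS-driven human vascular primary co-culture of endothelial cells and PBMC, sampled 24 h after compound addition.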

[6] = read-out: E-selectin (Homo sapiens) (UniProt P16581); assay: BSK_LPS_Eselectin: BioMAP Diversity Plus: LPS Assay for Eselectin Biomarker Activity (AID 2283077); settings: primary human HUVEC with PBMC; actives raise or lower the signal
In short: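 Signal of E-selectin, detected by ELISA, served as the endpoint; cells were umbilical vein endothelium with PBMC, read 24 h after treatment. DMSO defined baseline, and both increases and decreases were fitted.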

[7] = read-out: Interleukin-8 (IL8), CXCL8 (gene 3576); assay: BSK_LPS_IL8: BioMAP Diversity Plus: LPS Assay for Interleukin-8 (IL8) Biomarker Activity (AID 2283078); settings: primary human HUVEC with PBMC; actives raise or lower the signal
In short: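 Endothelial cells and PBMC from human donors are co-cultured, treated with chemicals and LPS, then assayed for IL-8 by ELISA after 24 h. Parallel SRB staining (0.1% SRB after 10% TCA fixation, 560 nm) flags cytotoxicity.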

[8] = BSK_LPS_SRB: Viability Assessment in the BioMAP Diversity Plus: LPS Assay (AID 2283079); settings: primary human HUVEC with PBMC;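 further: total protein by sulforhodamine B absorbance as a cytotoxicity measure; measured one day after compound addition; fitted in both directions against DMSO so loss or gain of signal counts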
In short: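 Overt cytotoxicity was gauged by sulforhodamine B total-protein staining in a primary human vascular endothelial and mononuclear cell co-culture 24 h post-dosing. Activity was fitted in both directions relative to DMSO.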

[9] = read-out: Interleukin-1 alpha (IL1a), IL1A (gene 3552); assay: BSK_LPS_IL1a: BioMAP Diversity Plus: LPS Assay for Interleukin-1 alpha (IL1a) Biomarker Activity (AID 2283080); settings: primary human HUVEC with PBMC; actives raise or lower the signal
In short: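 Measured: IL-1 alpha via ELISA at 24 h in LPS-activated human umbilical vein endothelium–PBMC co-culture. Baseline: DMSO, bidirectional fitting.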

[10] = read-out: Monocyte Chemoattractant Protein-1 (MCP1), CCL2 (gene 6347); assay: BSK_LPS_MCP1: BioMAP Diversity Plus: LPS Assay for Monocyte Chemoattractant Protein-1 (MCP1) Biomarker Activity (AID 2283081); settings: primary human HUVEC with PBMC; actives raise or lower the signal;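 on AC50: secreted MCP-1 protein quantified by ELISA in culture supernatant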
In short: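 LPS-stimulated HUVEC/PBMC co-culture; chemical, 24 h; MCP-1 by ELISA; bidirectional fit vs DMSO; cytotoxicity via SRB (0.1% stain, 10% TCA fix, 560 nm) in parallel wells.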

[11] = BSK_LPS_PGE2: BioMAP Diversity Plus: LPS Assay for Prostaglandin E2 (PGE2) Biomarker Activity (AID 2283082); settings: primary human HUVEC with PBMC; actives raise or lower the signal
In short: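 HUVEC plus human PBMC co-culture stimulated with LPS; secreted PGE2 quantified by ELISA 24 h after chemical dosing. Activity fitted bidirectionally against DMSO baseline; parallel SRB staining (0.1% SRB after 10% TCA fixation, 560 nm) flags overt cytotoxicity.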

[12] = read-out: Macrophage colony-stimulating factor (MCSF), CSF1 (gene 1435); assay: BSK_LPS_MCSF: BioMAP Diversity Plus: LPS Assay for Macrophage colony-stimulating factor (MCSF) Biomarker Activity (AID 2283083); settings: primary human HUVEC with PBMC; actives raise or lower the signal
In short: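 Compound is added to a human vascular primary co-culture of umbilical vein endothelium and blood mononuclear cells. After 24 h, M-CSF is quantified by ELISA. Signal changes are fitted in both directions against DMSO.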

[13] = read-out: Tissue Factor, F3 (gene 2152); assay: BSK_LPS_TissueFactor: BioMAP Diversity Plus: LPS Assay for Tissue Factor Biomarker Activity (AID 2283084); settings: primary human HUVEC with PBMC; actives raise or lower the signal
In short: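 In this co-culture system of umbilical vein endothelium with PBMC, stimulated with LPS, cell-surface CD142 is detected by ELISA at 24 h. Endpoint values derive from bidirectional fitting, DMSO serving as baseline.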

[14] = read-out: Tumor necrosis factor (Homo sapiens) (UniProt P01375); assay: BSK_LPS_TNFa: BioMAP Diversity Plus: LPS Assay for Tumour Necrosis Factor alpha (TNFa) Biomarker Activity (AID 2283085); settings: primary human HUVEC with PBMC; actives raise or lower the signal
In short: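 Human umbilical vein endothelial cells co-cultured with PBMC and stimulated with LPS. TNFa was measured by ELISA 24 h after chemical dosing, fitted bidirectionally relative to DMSO.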

[15] = read-out: Vascular cell adhesion molecule 1 (VCAM1), VCAM1 (gene 7412); assay: BSK_LPS_VCAM1: BioMAP Diversity Plus: LPS Assay for Vascular cell adhesion molecule 1 (VCAM1) Biomarker Activity (AID 2283086); settings: primary human HUVEC with PBMC; actives raise or lower the signal
In short: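 Human umbilical vein endothelial cells co-cultured with PBMC and stimulated with LPS; VCAM-1 measured by ELISA 24 h after dosing. Bidirectional curve fitting against DMSO baseline; cytotoxicity tracked in parallel by SRB total-protein staining.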

CD40, CD40 (gene 958) [16] = assay: BSK_SAg_CD40: BioMAP Diversity Plus: SAg Assay for CD40 Biomarker Activity (AID 2283088); settings: primary human HUVEC with PBMC; actives raise or lower the signal
In short: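 Fluorescence ELISA read-out of CD40 from umbilical vein endothelium plus peripheral blood mononuclear cells, sampled 24 h after dosing. Values come from bidirectional curve fitting with DMSO as baseline.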

CD69, CD69 (gene 969) = assay: BSK_SAg_CD69: BioMAP Diversity Plus: SAg Assay for CD69 Biomarker Activity (AID 2283089); settings: primary human HUVEC with PBMC; actives raise or lower the signal;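 on AC50: cell surface CD69 protein quantified by ELISA with fluorescence detection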
In short: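 ELISA, fluorescence read-out: CD69 on human umbilical vein endothelial cell + PBMC co-culture, 24 h post-dosing. Gain or loss of signal fitted bidirectionally against DMSO baseline.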

[17] = read-out: Monocyte Chemoattractant Protein-1 (MCP1), CCL2 (gene 6347); assay: BSK_SAg_MCP1: BioMAP Diversity Plus: SAg Assay for Monocyte Chemoattractant Protein-1 (MCP1) Biomarker Activity (AID 2283090); settings: primary human HUVEC with PBMC; actives raise or lower the signal
In short: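 MCP-1 levels in the endothelial–PBMC SAg co-culture were quantified by ELISA at 24 h post-dosing; both increases and decreases versus DMSO scored. Cytotoxicity monitored by SRB total protein in parallel cultures.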

CD38, CD38 (gene 952) = assay: BSK_SAg_CD38: BioMAP Diversity Plus: SAg Assay for CD38 Biomarker Activity (AID 2283087); settings: primary human HUVEC with PBMC; actives raise or lower the signal
In short: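 Human HUVEC plus PBMC co-culture stimulated with superantigen; CD38 measured by ELISA 24 h after chemical dosing. Fluorescence read-out, bidirectional fit against DMSO; cytotoxicity tracked in parallel by SRB and Alamar Blue.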

Measured: AC50

Chain of E-selectin (Homo sapiens) (P16581 whole entry, looked up): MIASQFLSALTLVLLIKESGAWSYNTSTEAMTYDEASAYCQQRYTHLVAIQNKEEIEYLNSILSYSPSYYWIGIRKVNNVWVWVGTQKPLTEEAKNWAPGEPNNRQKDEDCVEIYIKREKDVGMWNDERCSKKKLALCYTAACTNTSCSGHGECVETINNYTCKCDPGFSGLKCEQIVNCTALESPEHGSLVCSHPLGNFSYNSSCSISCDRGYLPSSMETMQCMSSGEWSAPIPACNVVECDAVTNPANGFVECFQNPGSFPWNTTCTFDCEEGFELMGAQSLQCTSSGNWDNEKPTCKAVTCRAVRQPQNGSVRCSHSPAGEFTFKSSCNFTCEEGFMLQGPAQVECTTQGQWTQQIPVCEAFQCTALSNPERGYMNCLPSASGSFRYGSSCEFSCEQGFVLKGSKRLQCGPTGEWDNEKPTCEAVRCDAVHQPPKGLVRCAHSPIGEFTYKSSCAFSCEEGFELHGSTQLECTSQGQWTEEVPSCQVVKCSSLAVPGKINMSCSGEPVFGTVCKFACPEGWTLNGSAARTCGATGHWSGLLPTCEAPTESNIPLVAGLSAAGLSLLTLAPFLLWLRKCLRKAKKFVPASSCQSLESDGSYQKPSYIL
Chain of Tumor necrosis factor (Homo sapiens) (P01375 whole entry, looked up): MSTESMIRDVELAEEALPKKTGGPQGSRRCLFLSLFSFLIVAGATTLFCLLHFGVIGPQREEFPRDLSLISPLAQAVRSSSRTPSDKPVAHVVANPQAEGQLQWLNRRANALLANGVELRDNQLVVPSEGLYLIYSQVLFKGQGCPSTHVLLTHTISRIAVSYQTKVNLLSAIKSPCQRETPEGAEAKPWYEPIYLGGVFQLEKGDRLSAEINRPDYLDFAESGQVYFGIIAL

N#Cc1c[nH]cc1-c1cccc2c1OC(F)(F)O2
active: CD40, CD40 (gene 958) [5] 7.2 µM | [8] 8.62 µM | [9] 14.8 µM | [10] 17.9 µM | [12] 26.3 µM | [14] 29.8 µM | [15] 20 µM | CD40, CD40 (gene 958) [16] 20 µM | CD69, CD69 (gene 969) 24.5 µM | [17] 20.4 µM
inactive: [1] | [2] | [3] | [4] | [6] | [7] | [11] | [13]

O=C1C2CC=CCC2C(=O)N1SC(Cl)(Cl)Cl (stereo not given)
inactive: [8] | [9] | [10] | [11] | CD40, CD40 (gene 958) [16] | CD69, CD69 (gene 969)
active: [1] 11.2 µM | [3] 11.8 µM | [4] 8.54 µM | CD40, CD40 (gene 958) [5] 22.3 µM | [6] 29.5 µM | [7] 25.2 µM | [12] 29 µM | [13] 31.4 µM | [14] 36.6 µM | [15] 14.3 µM | CD38, CD38 (gene 952) 30.5 µM

CCCN(CC)CC1COC2(CCC(C(C)(C)C)CC2)O1 (stereo not given)
active: [1] 6.62 µM | [3] 0.739 µM | [7] 15.7 µM
not listed: CD38, CD38 (gene 952)
inactive: all other assays above

COc1cc(OC)nc(NC(=O)NS(=O)(=O)c2ncccc2OCC(F)(F)F)n1
inactive: all assays above

COC(=O)N(C(=O)N1CO[C@@]2(C(=O)OC)Cc3cc(Cl)ccc3C2=N1)c1ccc(OC(F)(F)F)cc1
active: [4] 3.16 µM | CD40, CD40 (gene 958) [5] 12.4 µM | [7] 5.43 µM | [8] 5.89 µM | CD40, CD40 (gene 958) [16] 5.46 µM | CD69, CD69 (gene 969) 6.93 µM | [17] 5.47 µM
not listed: [15] | CD38, CD38 (gene 952)
inactive: all other assays above

Cc1cnc(C2=NC(C)(C(C)C)C(=O)N2)c(C(=O)O)c1 (stereo not given)
not listed: [15]
inactive: all other assays above

CC1(C)CON(Cc2ccccc2Cl)C1=O
not listed: [15] | CD38, CD38 (gene 952)
inactive: all other assays above

Cc1cc(C)nc(Nc2ccccc2)n1
active: [7] 26.8 µM
not listed: CD38, CD38 (gene 952)
inactive: all other assays above

CCCCOCN(C(=O)CCl)c1c(CC)cccc1CC
active: [1] 31.6 µM | [2] 32.7 µM | [3] 39.1 µM | [4] 25.7 µM | CD40, CD40 (gene 958) [5] 22.5 µM | [6] 31.3 µM | [7] 28 µM | [8] 29.2 µM | [9] 30.7 µM | [10] 31.8 µM | [12] 27 µM | [13] 30.2 µM | [14] 35.1 µM | CD38, CD38 (gene 952) 29.4 µM | CD40, CD40 (gene 958) [16] 30.8 µM | CD69, CD69 (gene 969) 18.3 µM | [17] 28.5 µM
inactive: [11]

Reference: PubChem BioAssay (EPA / NIEHS)
